Results reported in PubChem BioAssay AID1490 (National Center for Advancing Translational Sciences (NCATS), 2009).
The campaign covered roughly 310,000 compounds. About 11,000 (3.5%) were called active. Another 4% or so got no clear call; they are omitted. Calls follow the shape of the dose curve; as a rule, active = well fitted inhibition curve with a large enough effect; inconclusive = small, poorly fitted or top-dose-only effect, or another doubt; inactive = no such curve, though single readings can be large or run the other way. Many of the other results were omitted from the sample, so actives are more common in it than they were.

target: 4'-phosphopantetheinyl transferase ffp (Bacillus subtilis) (UniProt Q9F4F7); assay: qHTS Assay for Inhibitors of Bacillus subtilis Sfp phosphopantetheinyl transferase (PPTase); conditions: Biochemical Sfp PPTase activity;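 also: the enzyme is Sfp with the accession as filed and its product quenches rhodamine fluorescence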;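 as to largest response in the series, negative = inhibition: 0% = enzyme reaction without inhibitor and -100% = no enzyme wells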
Summary of the method: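 Fluorescence-quenching assay with 15 nM Sfp, 5 uM rhodamine-CoA and 12.5 uM BHQ-2-labelled ybbR peptide in pH 7.6 Hepes/MgCl2 buffer. Enzyme was pre-incubated with compound for 15 min at room temperature. Rate was taken from the 30-min fluorescence change (525/598 nm).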
Potency is read from the fitted curve at half-maximal effect.

SMILES	largest response in the series, negative = inhibition	Potency
O=S(=O)(c1cc(Cl)ccc1Cl)N1CCN(Cc2ccco2)CC1	22.5% (inactive)	–
Cc1cc(NC(=O)c2ccco2)c(=O)n(Cc2c(F)cccc2Cl)c1	-1.88% (inactive)	–
Cc1ccc(C)c(OCCC(=O)OCC(=O)N2CCN(c3ccccc3)CC2)c1	-6.17% (inactive)	–
CCN(CC)CCN1C(=O)C(=O)/C(=C(/O)c2ccccc2)C1c1ccccc1F (configuration not stated)	4.16% (inactive)	–
Cc1ccc(C)c(NC(CC(=O)c2ccccc2)C(=O)OCC(=O)c2cccs2)c1 (configuration not stated)	–	39.8 µM (active)
CC(C)(C)OC(=O)NCCCC1=CC2=CC(=O)C(C)(OC(=O)c3ccco3)C(=O)C2=CO1 (configuration not stated)	-0.751% (inactive)	–
Oc1ccc(CNc2ccccc2O)cc1	–	50.1 µM (active)
CCOC(=O)c1sc(=S)n2c1[nH]c(=O)c1ccc(C(=O)OC)cc12	–	15.8 µM (active)
O=C(c1ccc2ccccc2n1)N1CCN(c2ccccc2Cl)CC1	-10.1% (inactive)	–
O=C(O)c1cc2c(cc1NC(=O)c1c(F)cccc1Cl)OCCCO2	14.9% (inactive)	–
CCn1cc(C(=O)NCC2CCCO2)c(=O)c2cc(S(=O)(=O)N3CCCCC3)ccc21 (configuration not stated)	4.08% (inactive)	–
O=C(CN(C(=O)c1csnn1)c1cccc(Cl)c1)NC1CCCC1	5.89% (inactive)	–
Cc1ccccc1Cn1c(=O)[nH]c2ccccc21	-2.4% (inactive)	–
O=C(NC(=S)Nc1ccc(Cl)cc1Cl)C1CC1	8.51% (inactive)	–
CCc1ccc(-n2c(=S)sc3c(=O)n(-c4ccccc4OC)c(=S)[nH]c32)cc1	-10.9% (inactive)	–
Nc1cc(N2CCCCCC2)c2nonc2c1[N+](=O)[O-]	12.7% (inactive)	–
Cc1cccc(-c2nc3ccc(C(=O)NCCN4CCN(C)CC4)cc3nc2-c2cccc(C)c2)c1	–	50.1 µM (active)
CCc1ccc2c(c1)C1(NN=C(c3ccccc3)S1)C(=O)N2 (configuration not stated)	–	8.91 µM (active)
O=C(c1ccccc1)N1CCN(c2ccc([N+](=O)[O-])c(NCc3ccco3)c2)CC1	10.8% (inactive)	–
C/C(CC(=O)NC(C)c1ccccc1)=N\NC(N)=S (configuration not stated)	–	79.4 µM (active)
CN(C)S(=O)(=O)c1ccc(C(=O)NCCN=C2NS(=O)(=O)c3ccccc32)cc1	2.12% (inactive)	–
CC(=O)c1ccc(NC(=O)c2cc(-c3cccs3)on2)cc1	1.32% (inactive)	–
CCN1CCc2c(C#N)c(NCc3ccccc3)nc(NCCO)c2C1	-12.9% (inactive)	–
Nc1nc2nc(Cl)[nH]c2c(=O)[nH]1	-9.02% (inactive)	–
COc1ccc(N2CCN(S(=O)(=O)c3ccc4c(c3)N(C(C)=O)CCO4)CC2)cc1	11.9% (inactive)	–
Cc1ccc(C(=O)OCC(=O)NC(=O)Cc2ccccc2)c(O)c1	15.9% (inactive)	–
O=S(O)S(=O)(=O)O	7.74% (inactive)	–
